Many of the other results were omitted from the sample, so hits are more common in it than they were.
BL2 CD40 inh – CD40 pathway inhibition in BL2 cells; inhibition, % at 10 µM; BL2 NF-kB luciferase reporter, CD40L-induced, 4 h; 0.94% of 83,000 active;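 active = mean inhibition of at least 50% with a set share of replicates also reaching that level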;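 note: 0% = neutral control wells and 100% = IKK inhibitor VII at 50 µM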
* = called active by the depositor; [ ] = another dose, or the depositor's remark.

SMILES	BL2 CD40 inh
COc1cccc(CN(C)C[C@H]2OCc3ccccc3-c3ccccc3C(=O)N([C@H](C)CO)C[C@H]2C)c1	-3[25 µM]
C[C@H](CO)N1C[C@H](C)[C@H](CN(C)C(=O)Nc2cccc(Cl)c2Cl)OCc2ccccc2-c2c(n(C)c3ccccc23)C1=O	65*[25 µM]
Cc1cc(C(=O)NCCC(c2ccccc2)c2ccccc2)c(C)o1	80*
CN1C(=O)c2cc(NC(=O)C3CCC3)ccc2OC[C@H]2O[C@@H](CC(=O)NCc3ccccc3F)CC[C@@H]21	4
O=C(Nc1ccccc1)N1CC(=O)N2[C@H](CO)[C@H](c3ccc(C#CC4CCCCC4)cc3)[C@H]2C1	9[25 µM]
C[C@@H]1CN(C)C(=O)c2ccccc2O[C@H]1CN(C)S(C)(=O)=O	10
C[C@H](NC(=O)N(C)C[C@H]1OCc2ccccc2-c2c(n(C)c3ccccc23)C(=O)N([C@H](C)CO)C[C@@H]1C)c1ccccc1	-9
C[C@H]1CN([C@@H](C)CO)C(=O)c2ccccc2-c2ccccc2CO[C@@H]1CN(C)C(=O)Nc1ccccc1	-5
Cc1ccc(-c2cc(C(=O)N3CCOCC3)c3ccccc3n2)o1	-11
Cc1cc(C(=O)COC(=O)c2ccco2)c(C)n1Cc1ccco1	101*
C[C@H](CO)N1C[C@H](C)[C@@H](CN(C)C(=O)CCN(C)C)OCc2ccccc2-c2c(n(C)c3ccccc23)C1=O	-1
COc1ccc(C(=O)N2CCC(N3CCN(c4ccccc4)CC3)CC2)cc1	3
O=C(c1ccccc1)N1C[C@@H]2[C@H](c3ccccc31)[C@H](CO)N2Cc1ccccn1	4[25 µM]
COc1ccccc1NC(=O)N1C[C@@H]2[C@H](c3ccccc31)[C@@H](CO)N2C(=O)c1ccccc1	-2[25 µM]
C=C(CN(C)C)C(=O)c1ccc(C)cc1C	93*
O=C(O)[C@H]1[C@H](CO)[C@H]2Cn3c(cccc3=O)[C@H]2N1C(=O)NC1CCCC1	2[25 µM]
N#C[C@H]1[C@@H](c2ccc(-c3cccc(F)c3)cc2)[C@@H](CO)N1C(=O)NC1CCCCC1	11
C[C@@H]1CN([C@H](C)CO)C(=O)c2c(c3ccccc3n2C)-c2ccccc2CO[C@H]1CN(C)Cc1ccc(C(F)(F)F)cc1	16
CS(=O)(=O)Nc1ccc2c(c1)[C@H]1C[C@@H](CC(=O)NCc3ccncc3)O[C@@H](CO)[C@H]1O2	9[25 µM]
Cc1ccc(-c2ccc([C@H]3[C@H](CO)N4C(=O)CN(C(=O)NC(C)C)C[C@@H]34)cc2)cc1	-14[25 µM]
CN1CCN(C(=O)[C@H]2[C@H](CO)[C@H]3Cn4c(cccc4=O)[C@@H]2N3Cc2ccncc2)CC1	4[25 µM]
O=C(Nc1ccccc1F)N[C@@H]1CC[C@@H](CCNC(=O)C2CC2)O[C@@H]1CO	-4[25 µM]
C[C@@H]1CN([C@@H](C)CO)C(=O)Cc2cc(NC(=O)Nc3ccc(C(F)(F)F)cc3)ccc2O[C@H]1CN(C)Cc1ccccc1	-4
C[C@@H]1CN([C@@H](C)CO)C(=O)Cc2cc(NS(=O)(=O)c3ccc(F)cc3)ccc2O[C@H]1CN(C)Cc1ccncc1	7[25 µM]
C[n+]1c2n(c3ccccc31)N=C(c1ccccc1)CS2	15
SMILES	BL2 CD40 inh
CN(C)c1ccc(C=c2c3cc(O)ccc3n3c2cc(-c2ccccc2)[n+]3C)cc1	80*
CN(C)c1ccc2c(c1)[C@H]1C[C@H](CC(=O)O)O[C@@H](CO)[C@H]1O2	2[25 µM]
COc1ccccc1NC(=O)N1CCCCN2[C@H](C1)[C@@H](c1ccc(-c3ccc(C)cc3)cc1)[C@@H]2CO	6[25 µM]
C[C@@H]1CN([C@H](C)CO)C(=O)c2ccccc2-c2ccccc2CO[C@@H]1CN(C)Cc1ccc(O)cc1	-12
C[C@H]1CN(C)C(=O)c2cccc(N)c2O[C@H]1CN(C)C(=O)OC(C)(C)C	16
O=C(C[C@H]1C[C@H]2c3cc(NC(=O)Nc4ccc(C(F)(F)F)cc4)ccc3O[C@H]2[C@H](CO)O1)NCc1cccnc1	10[25 µM]
Cc1ccc(C(OCC(O)CNCc2ccc(F)cc2)c2ccccc2)cc1 (stereo not drawn)	50*
CO[C@H]1CN(C)C(=O)c2ccc(NC(=O)C3CC3)cc2OC[C@@H](C)N(Cc2cccnc2)C[C@@H]1C	-4
COCC(=O)N(C[C@H]1N[C@H](CO)[C@@H]1c1ccc(-c2cncnc2)cc1)C(C)C	1[25 µM]
O=C(C1CCCC1)N1CC(=O)N2[C@H](C1)[C@H](c1ccc(C#CCc3ccccc3)cc1)[C@@H]2CO	24
C/C(=N\OCC(=O)Nc1nc2ccccc2s1)c1ccccc1	13
O=C(COC(=O)c1ccccc1-c1ccccc1[N+](=O)[O-])c1ccccc1	-12
COc1ccc(OC)c(-c2oc3ccccc3c(=O)c2O)c1	-75
COc1ccc(S(=O)(=O)N(C)C[C@@H]2OCc3ccccc3-c3ccccc3C(=O)N([C@@H](C)CO)C[C@H]2C)cc1	-3
Cc1cc(C)c2nc(C(F)(F)F)c(C#N)c(N)c2c1	20
COc1ccc(-c2cc(NC=O)c3ncc(-c4cccc(C(=O)N(C)C)c4)n3c2)cn1	-20
CC(=O)N1[C@H](CO)[C@H](c2ccc(-c3cncnc3)cc2)[C@@H]1CN(C)C(=O)C1CC1	7[25 µM]
C[C@H](CO)N1C[C@H](C)[C@@H](CN(C)Cc2cccc(F)c2)OCc2ccccc2-c2c(n(C)c3ccccc23)C1=O	20
CC(=O)Nc1cccc2c1O[C@@H](CN(C)C)[C@@H](C)CN(C)C2=O	4
CC(C)COC(=O)N(C)C[C@@H]1OCc2ccccc2-c2c(n(C)c3ccccc23)C(=O)N([C@@H](C)CO)C[C@@H]1C	9[25 µM]
CO[C@H]1CN(C)C(=O)c2ccc(NC(=O)Nc3cccc(Cl)c3)cc2OC[C@@H](C)N(C(=O)Nc2c(C)noc2C)C[C@@H]1C	-11
Cc1ccc(S(=O)(=O)N2[C@@H]3CNC[C@H]2C3c2ccc(-c3ccccc3C)cc2)cc1 (stereo partly drawn)	0
O=C(COc1cccnc1[N+](=O)[O-])c1ccc(Cl)s1	92*
COc1ccc(S(=O)(=O)Nc2ccc3c(c2)C(=O)N([C@@H](C)CO)C[C@@H](C)[C@@H](CN(C)Cc2ccc(C(F)(F)F)cc2)OCCCC[C@@H](C)O3)cc1	57*[25 µM]
CCC(=O)N1CC[C@@H]2[C@H](CO)Nc3ccc(C#Cc4ccccc4F)cc3[C@@H]21	8[25 µM]
SMILES	BL2 CD40 inh
CN(C)C(=O)c1cccc(-c2ccc(C3[C@@H]4CN(Cc5nccs5)C[C@H]3N4)cc2)c1 (stereo partly drawn)	1[25 µM]
Cc1ccc(-c2nc(N/N=C/c3ccncc3)c3ccccc3n2)cc1	53*
O=S1(=O)N=C(SCCO)c2ccccc21	-11
OCc1cc2ncnc(Nc3ccc(O)c(Br)c3)c2cc1CO	-5[25 µM]
COc1ccc(OCC(=O)c2c(O)c3ccccc3oc2=O)cc1	-1
C[C@H](NC(=O)[C@H]1[C@H](CO)[C@H]2Cn3c(ccc(-c4ccccc4)c3=O)[C@@H]1N2C)c1ccccc1	-4[25 µM]
COc1ccc(NC(=O)c2ccccc2NC(=O)c2ccco2)cc1	-8

Screening results (PubChem)
